Structures are written as SMILES. About 83,000 compounds went through this panel and 20% of them were active in at least one assay; those are over-represented in the sample as a whole.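 A percent growth of 40 corresponds to 60% growth inhibition; 0 means no net growth; -100 means all cells died. Active threshold: below 10.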 Active and inactive are the calls of the source.

For this assay, the system named is HL-60(TB) leukemia. In words: NCI-60 one-dose screen, 48 h (100 = growth as untreated, 0 = no growth, -100 = all killed). The settings on record: 10 µM unless noted.
Consider `COc1ccccc1S(=O)(=O)Nc1ccc2c3c(cc(-c4cnn(C)c4)nc13)C(=O)N2C`, for which the growth was -30.1% (active). The value for `COc1ccc(/C=N\N2CCOCC2)cc1OC1CCCC1` was 104% (inactive); that for `Cc1n(Cc2ccc3ccccc3c2)c(Cl)c(Cl)[n+]1Cc1ccc2ccccc2c1` was -34.6% (active); that for `COc1c2c(cc3c1C(=O)N[C@@H]1[C@@H](O)[C@@H](O)[C@H](O)C[C@@H]31)OCCO2` was 95.4% (inactive).

Turning to `O=C(/C=C/C12c3ccccc3C(c3ccccc31)C1C(=O)NC(=O)C12)c1ccccc1` (stereo not given), the growth is 9.79% (active). The value for `CC(C)CCC[C@@H](C)[C@H]1CC[C@H]2[C@@H]3CC=C4c5sc(Nc6cc(C(F)(F)F)cc(C(F)(F)F)c6)nc5CC[C@]4(C)[C@H]3CC[C@]12C` was 101% (inactive); that for `O=C(/C=C1\C(=O)N(Cc2ccc([N+](=O)[O-])cc2)c2ccccc21)c1ccc(OCCN2CCCCC2)cc1` was -50.6% (active); that for `CC(=O)OC[C@]12CC[C@@H](/C(C)=N/O)[C@@H]1[C@H]1CC[C@@H]3[C@@]4(C)CCCNC(C)(C)[C@@H]4CC[C@@]3(C)[C@]1(C)CC2` was 37.7% (inactive). Consider `COc1ccc(C(=O)OC2C(OC3C(O)COC(O[C@H]4C[C@H]5[C@@H]6CC=C7C[C@@H](O)CC[C@]7(C)[C@H]6CC[C@]5(C)[C@H]4[C@H](C)C(=O)CCC(C)C)C3OC(=O)C(C)C)OCC(O)C2O)cc1` (stereo not given in full), for which the growth is -17% (active). To `O=C(Nc1ccc(Cl)c(Cl)c1)Nc1c(Oc2ccc(Cl)c(Cl)c2)ccc(Cl)c1S(=O)(=O)O` belongs 4.23% (active); to `CS(=O)(=O)N1CCc2c(-c3cnc(N)nc3)nc(N3CCOCC3)nc21`, 34.9% (inactive). To `C=CC[N+](C)(C)C` belongs 107% (inactive); to `CCOC(=O)C1=C(CCl)NC(=O)NC1c1ccc2c(c1)OCO2` (stereo not given), 56.9% (inactive).

With `O=c1n(CC2CO2)c(=O)n(CC2CO2)n1CC1CO1` (stereo not given), the growth was 7.91% (active). As to `N#CCCN1C/C(=C/c2ccc(Br)cc2)C(=O)/C(=C/c2ccc(Br)cc2)C1`, the growth was 1.68% (active). The value for `O=[N+]([O-])c1cc2c(ccc3occc32)o1` was 5.05% (active). Turning to `COc1ccccc1N1CCN(C(CNS(=O)(=O)c2ccc(Cl)cc2)c2cccnc2)CC1` (stereo not given), the growth was 66.1% (inactive). To `COC(=O)c1c2c(c(C)[n+]([O-])c1C)C(=O)C=C(NCc1cccc(OC)c1)C2=O` belongs -37.3% (active). The value for `CCN(CC)c1ccc(-c2cc(-c3cc(OC)c(OC)c(OC)c3)nc(N3CCC(O)CC3)c2C#N)cc1` was -14.1% (active); that for `Cc1cc(Br)c2nsnc2c1[N+](=O)[O-]` was 37.7% (inactive).

As to `COc1ccc(C2CC(c3ccccc3)=Nc3ccccc3S2)cc1` (stereo not given), the growth was 85.7% (inactive). To `OC(c1ccccc1)C(NCc1ccccc1)c1ccccc1` (stereo not given) belongs 98.4% (inactive); to `COc1ccc(/C=N/C2=C(C#N)C(c3ccc(OC)cc3)c3ccc4ccccc4c3O2)cc1` (stereo not given), 63.4% (inactive). To `C#CCn1cc(C=C2C(=O)N(C)C(=O)N(C)C2=O)c2cc(Cl)ccc21` belongs 105% (inactive); to `CN(C)C1CCC(NC2=CC(=O)C=CC2=O)CC1` (stereo not given), 114% (inactive); to `CCC([N+](=O)[O-])S(=O)(=O)c1ccc(C)cc1` (stereo not given), 132% (inactive). The value for `O=C1CCc2c(sc3[nH]c(=S)n(-c4cc(C(F)(F)F)cc(C(F)(F)F)c4)c(=O)c23)C1` was -14.2% (active). Regarding `CCOC(=O)n1cc(-c2nonc2-c2cn(C)c3ccc(OC)cc23)c2cc(F)ccc21`, the growth was 99.7% (inactive). With `OCCN(CCO)C(=S)S`, the growth is 104% (inactive). The value for `CCN(CC)CC[n+]1cc2cc(OC)c(OC)cc2c2ccc3cc4c(cc3c21)OCO4` was -33.5% (active); that for `C#CCn1cnc2cnc(Nc3cccc(NC(=O)CCl)c3)nc21` was -7.95% [6.25 µM] (active).

With `O=C1Nc2ccccc2/C1=C/C(=N/c1nnc(-c2ccccc2)s1)c1ccccc1`, the growth is -32.9% (active). To `O=c1[nH]nc(-c2ccc(Cl)cc2)cc1Cc1ccccc1` belongs 77% (inactive); to `Cc1c(C)c2c(c(C)c1NC(=O)CCCCCCC(=O)O)CCC(C)(CCCC(C)CCCC(C)CCCC(C)C)O2` (stereo not given), 75.1% (inactive). To `CC(=O)OC1Oc2ccccc2-c2oc(=O)c(-c3cc4ccc(N(C)C)cc4oc3=O)cc21` (stereo not given) belongs -9.4% (active); to `COc1ccc(C2Nc3ccccc3-n3cccc32)cc1` (stereo not given), 113% (inactive); to `COc1ccc(C2CC(c3cc(OC)c(OC)c(OC)c3)=NN2C(C)=O)cc1OCC(=O)Nc1nc2ccc(C(F)(F)F)cc2s1` (stereo not given), 79.1% (inactive). To `O=C(Nc1ccccc1)OCC1OCOC(COC(=O)Nc2ccccc2)C1OC(=O)Nc1ccccc1` (stereo not given) belongs 122% (inactive). In the case of `COC(=O)c1ccc2c(c1)Oc1ccc(Cl)cc1-c1cc(C)nn1-2`, the growth was 103% (inactive). To `COc1cc(Nc2nc(NCCN)nc3cc[nH]c(=O)c23)cc(OC)c1` belongs 71.8% (inactive).

The record behind these values is PubChem BioAssay (NCI).
